The source of these data is PubChem BioAssay AID1376 (SRMLSC, 2008).

In all, about 220,000 compounds went through this assay and about 530 (0.24%) were called active. Cut-off read from the data, not from the text of the source: active = inhibition above about 13%; inconclusive = no clear call, values can overlap the other calls; inactive = below that. The list comes from a sample in which actives are over-represented; it also holds similar structures and randomly drawn compounds. Potency and affinity values are given separately.

The target in this assay is Bifunctional protein GlmU (Mycobacterium tuberculosis (strain ATCC 25618 / H37Rv)) (UniProt P9WMN3). Briefly: inhibition of mycobacterial GlmU enzyme – biochemical, glucosamine-1-phosphate acetyltransferase (AID 1376).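 Note: 0% = complete reaction with vehicle and 100% = reaction without substrate.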 As to conditions: M. tuberculosis GlmU acetyltransferase enzyme assay; hits give high values;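 tested at 30 µM in the primary screen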.
Bifunctional protein GlmU (Mycobacterium tuberculosis (strain ATCC 25618 / H37Rv)), sequence (P9WMN3 whole entry, looked up): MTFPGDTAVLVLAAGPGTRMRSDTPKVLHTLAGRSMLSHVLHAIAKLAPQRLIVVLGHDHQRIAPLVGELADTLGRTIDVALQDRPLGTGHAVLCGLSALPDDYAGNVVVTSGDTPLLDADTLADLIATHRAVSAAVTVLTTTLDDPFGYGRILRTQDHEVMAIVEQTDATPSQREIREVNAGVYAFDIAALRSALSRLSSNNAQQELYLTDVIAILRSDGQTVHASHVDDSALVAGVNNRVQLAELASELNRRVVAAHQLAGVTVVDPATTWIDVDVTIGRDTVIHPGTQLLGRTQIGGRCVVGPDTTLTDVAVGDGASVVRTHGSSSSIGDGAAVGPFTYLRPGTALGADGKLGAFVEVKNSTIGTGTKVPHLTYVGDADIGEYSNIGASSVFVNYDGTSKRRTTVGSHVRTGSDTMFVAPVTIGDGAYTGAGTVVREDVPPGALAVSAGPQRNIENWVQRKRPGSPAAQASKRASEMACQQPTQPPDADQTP
With `N#Cc1c(Nc2ccccc2Cl)s[nH]c1=O`, the inhibition (commonly the relative decrease from the control value, in per cent) was 0.08% (inactive).

In the case of `Cc1ccc(-c2c(C)n([O-])c3c([n+]2=O)CCC3)o1`, the inhibition was 1.5% (inactive).

For `COC(=O)c1c(NC(=O)C2COc3ccccc3O2)sc2c1CCN(C(C)=O)C2` (stereo not drawn), the inhibition was 2.68% (inactive).

As to `CC(NC(=O)CSC(=S)N(C)C)C12CC3CC(CC(C3)C1)C2` (stereo not drawn), the inhibition is 2.22% (inactive).

As for `O=C(O)CC(C(=O)Nc1ccc(Cl)c(Cl)c1)C1CCCO1` (stereo not drawn), the inhibition was 5.87% (inactive).

As to `CC(C)(C)NCC(O)COc1ccc(Br)cc1` (stereo not drawn), the inhibition was -5.25% (inactive).

As to `Cc1ccc(-n2c(Cc3ccccc3)nnc2SCC(=O)NNC(=O)Cc2ccccc2)cc1`, the inhibition was 2.04% (inactive).

In the case of `CN(C)c1ccc(/C=C2\C(=N)N3C(=NC2=O)Sc2cc(S(C)(=O)=O)ccc23)cc1`, the inhibition was -6.57% (inactive).

For `O=C(CNc1cccc(C(F)(F)F)c1)N/N=C/c1cccc(Br)c1`, the inhibition was -0.17% (inactive).

For the compound `Nc1ccc(Nc2ccccc2)c(Cl)c1`, the inhibition was 3.28% (inactive).

Take `COc1cc(/C=N/NC(=O)CCn2c3ccccc3c3ccccc32)cc(OC)c1OC`: the inhibition was 1.58% (inactive).

For `COC(=O)C(O)(NC(=O)OCc1ccccc1)C(F)(F)F` (stereo not drawn), the inhibition is 13.5% (active).

On to `Cc1cc(NCC2CCCO2)n2c(nc3ccccc32)c1C#N` (stereo not drawn), for which the inhibition was 12.8% (active).

Consider `CCOc1ccc(NC(=O)Nc2cc(C(C)C)ccc2C)cc1`, for which the inhibition was 14.6% (active).

In the case of `Cc1cc(C)c2c(=O)n(CC(=O)Nc3cccc(F)c3)sc2n1`, the inhibition is 9.3% (inactive).

On to `COC(=O)c1ccc2c(=O)sc(N3CCC(C(N)=O)CC3)nc2c1`, for which the inhibition was -0.93% (inactive).

For the compound `COc1ccc(S(=O)(=O)N2CCCN(S(=O)(=O)c3ccc(OC)cc3C)CC2)c(C)c1`, the inhibition was 4.67% (inactive).

In the case of `CCC(=O)N/C(=N/c1nc(C)cc(C)n1)Nc1ccc(OC)cc1`, the inhibition is 7.87% (inactive).

As to `CC(C)CNC(C)C(=O)Nc1ccc(S(N)(=O)=O)cc1` (stereo not drawn), the inhibition is -3.38% (inactive).

Consider `Nc1c(C(=O)Nc2ccccc2)sc2nc3c(c(-c4ccco4)c12)CCC3`, for which the inhibition is -1.21% (inactive).

As for `Cc1nn(C)cc1/C=C1\SC(=S)NC1=O`, the inhibition is 4.22% (inactive).

As to `O=C(/C=C/c1ccco1)Nc1ccccc1N1CCCC1`, the inhibition was -0.88% (inactive).

Take `COc1nccnc1NS(=O)(=O)c1ccc(NC(=S)NC(=O)/C=C/c2ccc(F)cc2)cc1`: the inhibition is 10.5% (inactive).

In the case of `O=S(=O)(Nc1ccc2c(c1)oc1ccccc12)N1CCCC1`, the inhibition is 5.63% (inactive).

Turning to `Cc1cc(NC(=O)Cc2ccccc2)c2ccccc2n1`, the inhibition was -0.11% (inactive).

For `CCNc1cc(Nc2c(C)n(C)n(-c3ccccc3)c2=O)c([N+](=O)[O-])c2nonc12`, the inhibition was 2.95% (inactive).

As for `NC(=O)CSc1nnc(Cn2cnc3ccccc32)o1`, the inhibition is -3.79% (inactive).

Consider `Cc1ccc(O)c(CO)n1`, for which the inhibition is 15% (active).

`O=C1N=c2ccccc2=C1c1sc(NS(=O)(=O)c2ccccc2)nc1O`: the inhibition was 13.8% (active).

On to `COc1ccc(N(CC(=O)NN=C2CCCCCCC2)S(=O)(=O)c2ccccc2)cc1Cl`, for which the inhibition is 0.05% (inactive).

Regarding `CCCc1cc(NCC2CCCO2)n2c(nc3ccccc32)c1C#N` (stereo not drawn), the inhibition was 7.14% (inactive).

In the case of `Cc1cc(C)c(NC2=NS(=O)(=O)c3ccccc32)c(C)c1`, the inhibition was 0.24% (inactive).

For `O=C1CSC(=S)N1/N=C/c1ccc(O)c([N+](=O)[O-])c1`, the inhibition is 55.6% (active).

Consider `O=C1N[C@@H](Cc2ccccc2)C(=O)N2[C@@H]1C[C@@]1(Br)c3ccccc3N(S(=O)(=O)c3ccccc3)[C@@H]21`, for which the inhibition is 3.3% (inactive).

`Cc1ccc(N2C(=O)c3ccccc3C2C(=O)c2ccc(C)c(C)c2O)cc1` (stereo not drawn): the inhibition is -5.61% (inactive).

With `CCOc1cc(S(=O)(=O)NCCc2ccccc2C)c(OCC)cc1-n1cnnn1`, the inhibition is 1.72% (inactive).

With `O=C(/C=C/c1ccccc1)c1c(O)n(CCc2ccccc2)c(=O)[nH]c1=O`, the inhibition was 1.89% (inactive).

For `CN(C)/C=C/C(=O)C(Cl)(Cl)Cl`, the inhibition was -0.97% (inactive).

Take `O=C(NCCC1CC1(Cl)Cl)Nc1ccccc1` (stereo not drawn): the inhibition is 2.82% (inactive).

On to `CC(C)Cc1nnc(NC(=O)c2cc(-c3ccccc3)nc3ccccc23)s1`, for which the inhibition was 0.66% (inactive).

Consider `O=C1Nc2ccccc2/C1=N/N=C/c1cccc(O)c1`, for which the inhibition is 0.15% (inactive).

`O=C(O)CCSc1nc2ccccc2s1`: the inhibition was 13.3% (active).

On to `NS(=O)(=O)c1cccc(NC(=O)CSc2nc3ccccc3[nH]2)c1`, for which the inhibition is 4.49% (inactive).

As to `CCOC(=O)C1=C(C)C(c2ccc(OC)cc2)NC(=O)N1` (stereo not drawn), the inhibition is -6.08% (inactive).

In the case of `CCCC(=O)Nc1cc(C(=O)O)ccc1S(=O)(=O)c1ccc(Cl)cc1`, the inhibition was 0.49% (inactive).

Regarding `Cc1nc(NC(=O)CCCC(=O)Nc2nc(C)c(C)s2)sc1C`, the inhibition was 13.9% (active).

Take `COc1cc(/C=C2\SC(=Nc3ccc(O)cc3)NC2=O)cc(OC)c1O`: the inhibition was 69.2% (active).

As for `CS(=O)(=O)N1CCC(C(=O)Nc2ccc(C(F)(F)F)cc2)CC1`, the inhibition is -0.68% (inactive).

Consider `C/C(Cl)=C/Cn1c(NCCCn2ccnc2)nc2c1c(=O)[nH]c(=O)n2C`, for which the inhibition was -3.26% (inactive).

With `Cc1cc(C)n(-c2ccc(Oc3ccccc3)c(S(=O)(=O)O)c2)n1`, the inhibition was 12.6% (inactive).

Regarding `Cc1cccc(OCc2nnc(SCc3cc(=O)n4cc(Br)ccc4n3)o2)c1`, the inhibition was 7.11% (inactive).

Consider `OCCC1CN(Cc2cccn2-c2nccs2)CCN1C1CCCCC1` (stereo not drawn), for which the inhibition is -4.98% (inactive).

Consider `O=C(c1ccccc1)N1CCN(Cc2c[nH]c3ccccc23)CC1`, for which the inhibition is -4.61% (inactive).

On to `CC1=CC(=Nc2c(C)n(C)n(-c3ccccc3)c2=O)C=C(C)C1=O`, for which the inhibition was -6.33% (inactive).

Turning to `Cc1ccc(-n2nc3c(c2NC(=O)c2ccc4c(c2)OCO4)CSC3)cc1`, the inhibition is -1.67% (inactive).

Regarding `CCOC(=O)c1sc(Nc2ccccc2Cl)nc1C`, the inhibition was 1.72% (inactive).

Turning to `O=C(/C=C/c1ccco1)NC(=S)Nc1cc(-c2nc3ccccc3s2)ccc1Cl`, the inhibition is 13% (active).

As for `c1ccc(CSc2nnc(-c3cccs3)n2Cc2ccco2)cc1`, the inhibition was -1.39% (inactive).

Consider `O=C(Nc1cccc(O)c1)c1cc2nc(-c3ccccc3)cc(-c3ccccc3)n2n1`, for which the inhibition was 1.52% (inactive).

As for `CC(=O)NNC(=O)c1cc2c3ccccc3n(C)c2s1`, the inhibition is 2.59% (inactive).

In the case of `Cc1ccc(-n2nc3c(c2NC(=O)CCC2CCCCC2)CS(=O)C3)cc1` (stereo not drawn), the inhibition is 4.09% (inactive).

Take `C/C(=N\OCc1ccccc1C#N)c1cc2ccccc2o1`: the inhibition was -1.63% (inactive).

On to `CCOc1ccccc1N1CSC2=C(C#N)C(c3c(OC)ccc4ccccc34)CC(=O)N2C1` (stereo not drawn), for which the inhibition is 3.43% (inactive).

Regarding `COc1ccc(-c2c3c(=O)n(C)c(=O)n(C)c3cn2-c2ccc(O)cc2)cc1`, the inhibition is -0.66% (inactive).

On to `O=C(c1ccccc1)c1ccccc1C(=O)N1CCN(C(=O)c2ccccc2)CC1`, for which the inhibition is -3.19% (inactive).

On to `Cc1ccc(/C=C2\SC(=S)N(C(Cc3ccccc3)C(=O)O)C2=O)cc1` (stereo not drawn), for which the inhibition was 5.14% (inactive).

Regarding `Cc1ccc2c(C(=O)CN3CCCC3)c(C)[nH]c2c1`, the inhibition was -5.2% (inactive).

As for `O=C(O)c1ccc2c(c1)N(Cc1ccccc1)C(=O)c1ccccc1S2`, the inhibition is -0.29% (inactive).

For `Cc1c(N=Nc2c(-c3ccc([N+](=O)[O-])cc3)[nH]n(C(N)=S)c2=O)cccc1[N+](=O)[O-]`, the inhibition is 14.5% (active).

With `Cc1ccc(NC(=S)N2CCCCC2CO)cc1C` (stereo not drawn), the inhibition is -3.71% (inactive).

`S=C1NC2(CCS1)Oc1ccccc1C1CC(c3ccccc3)=NN12` (stereo not drawn): the inhibition was -6.7% (inactive).

As for `CN(c1ccccc1)S(=O)(=O)c1ccc(NC(=S)NC(=O)c2ccccc2)cc1`, the inhibition was 0.7% (inactive).

As to `C=CCN1C(=NC(=O)CCC(=O)O)SC2CS(=O)(=O)CC21` (stereo not drawn), the inhibition is 0.93% (inactive).

For the compound `O=C1[C@H]2[C@H](C=CC[C@H]2C(=O)N2CCN(c3ccccc3)CC2)CCN1Cc1ccc(Cl)c(Cl)c1`, the inhibition is 0.58% (inactive).

`O=C(/C=C/c1ccco1)Nc1cccc(C(=O)Nc2ccccc2C(=O)O)c1`: the inhibition was 14.7% (active).

For the compound `Cc1ccccc1C(=O)NNC(=O)CSc1nnc(-c2ccncc2)n1-c1ccccc1`, the inhibition is -3.22% (inactive).

On to `O=C(c1cccs1)N1CCN(c2ncccn2)CC1`, for which the inhibition is -2.05% (inactive).

`Cn1nc(-c2ccccc2)c(C(=O)NC(C(=O)O)c2ccccc2)c1Cl` (stereo not drawn): the inhibition was 1.91% (inactive).

Turning to `CCOc1ccc(C(=O)NCC(=O)OCC(=O)Nc2ccc(C)c(S(=O)(=O)N(C)C)c2)cc1`, the inhibition is -3.11% (inactive).

Consider `O=C(Nc1cccnc1)c1cc2c(ccc3ccccc32)o1`, for which the inhibition was 7.23% (inactive).

With `COC(=O)c1sc(N2C(=O)C(=O)/C(=C(/O)c3ccc(C)cc3)C2c2ccco2)nc1C` (stereo not drawn), the inhibition is -0.75% (inactive).

On to `COCCNC(=O)[C@H]1C[C@@H]1[C@H](NP(=O)(c1ccccc1)c1ccccc1)c1ccccc1`, for which the inhibition is 0.38% (inactive).

Regarding `Cc1ccccc1OCc1nc(C#N)c(N2CCCC2)o1`, the inhibition was -2.21% (inactive).

Regarding `O=C(Nc1c(F)c(F)c(F)c(F)c1F)C1CCCCC1`, the inhibition was -1.91% (inactive).

Regarding `CCC(C)OC(=O)C[N+](C)(C)CCOC1CC2CCC1(C)C2(C)C` (stereo not drawn), the inhibition is -2.89% (inactive).

As for `CN(Cc1ccco1)C(=O)c1c[nH]c2ccc(S(=O)(=O)Nc3ccc4c(c3)OCCO4)cc2c1=O`, the inhibition was 3.32% (inactive).

`COC(=O)c1cc(C#N)c(Oc2ccccc2)nc1C`: the inhibition is 0.33% (inactive).

Turning to `COc1ccc2[nH]c3c(N4CCc5ccccc5C4)ncnc3c2c1`, the inhibition was 0.43% (inactive).

Consider `COc1ccc2c(c1)c(C(=O)CN1CCC3(CC1)OCCO3)c(C)n2Cc1ccccc1`, for which the inhibition is -7.53% (inactive).

In the case of `CCCc1ccc(C(=O)NNC(=O)c2ccc(Br)cc2)cc1`, the inhibition was 1.63% (inactive).

As for `CCOC(=O)/C(C#N)=C/Nc1ccccc1OC`, the inhibition is 1.82% (inactive).

As to `O=C(Cc1ccccc1[N+](=O)[O-])Nc1ccc2c(c1)OCO2`, the inhibition was 0.87% (inactive).

`Cn1c(=O)c2c(nc(SCC(=O)c3ccccc3F)n2C)n(C)c1=O`: the inhibition was 2.09% (inactive).

As to `Cc1ccccc1/C=N/NC(=O)Cc1ccc(Cl)cc1`, the inhibition is 0.8% (inactive).

On to `CN1CCN(c2ccc([N+](=O)[O-])c(Sc3nncn3C)c2)CC1`, for which the inhibition was -2.97% (inactive).

As to `NC(=O)c1ccc(/C(N)=N/S(=O)(=O)c2cc(C(F)(F)F)cc(C(F)(F)F)c2)cc1`, the inhibition is 2.05% (inactive).

Consider `CCOC(=O)C1=C(C)N(C)C(=O)NC1c1c(C)nn(-c2ccc(C)cc2)c1Cl` (stereo not drawn), for which the inhibition was 3.87% (inactive).

In the case of `COc1cc(N=c2ssnc2Cl)cc(OC)c1`, the inhibition is 12.8% (inactive).
